Rows were chosen to be rich in hits. Some 5.4% of all compounds tested hit in one or more screens of this group.
Sm TGR inh = blocks Schistosoma mansoni thioredoxin glutathione reductase; purified TGR, DTNB reduction, TNB absorbance 405 nm; Potency, µM (titrated, usually from 114 µM), without a hit: top-dose activity change, negative = inhibition, actives largely listed as inhibitors; AID 485364; actives 3% (n = 360,000); note: potency is the fitted concentration of half-maximal effect; % is set by controls: 0 for no effect and ±100 for the full control effect; nearly all actives have a fitted effect of over 60% in size
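TGR 20 nM + NADPH 100 uM (dispensed conc.), cpd preinc 15 min RT; start with NADPH (500 uM addition) then DTNB (15 mM addition). Kinetic TNB absorbance, 405 nm filter. Four-parameter Hill fit across titration.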
LASV entry inh = Lassa virus entry inhibition. Lassa virus pseudotype entry inhibition, cell reporter. Potency, µM (titrated, usually from 37.9 µM), for inactives: at the top dose activity change, negative = inhibition, hits mostly inhibitors. actives 1.2% (n = 300,000); calls by dose curve; tested in HEK293 cells; note: potency is the fitted concentration of half-maximal effect; % is set by controls: 0 for no effect and ±100 for the full control effect; nearly all actives have a fitted effect of over 50% in size
Vaccinia Venus = inhibitors of vaccinia virus (Venus reporter) | Vaccinia virus Venus reporter expression, fluorescence | Potency, µM (highest dose often 36.5 µM), for inactives: top-dose activity change, negative = inhibition, actives largely listed as inhibitors | actives 0.46% (n = 330,000) | AID 720580; calls by dose curve; tested in A549 cells; note: potency is the fitted concentration of half-maximal effect; % is set by controls: 0 for no effect and ±100 for the full control effect; nearly all actives have a fitted effect of over 30% in size
Vaccinia mCherry = inhibitors of vaccinia virus infection (mCherry reporter signal) | Potency, µM (top dose mostly 36.5 µM), for the others: at the top dose activity change, negative = inhibition, actives largely listed as inhibitors | AID 720579 | Vaccinia virus mCherry reporter infection, fluorescence | actives 0.63% (n = 310,000); calls by dose curve; tested in A549 cells; note: potency is the fitted concentration of half-maximal effect; % is set by controls: 0 for no effect and ±100 for the full control effect; nearly all actives have a fitted effect of over 35% in size
MARV entry inh = inhibitors of Marburg virus binding or cell entry. actives 1.8% (n = 300,000). Potency, µM (highest dose often 37.8 µM), inactives show at the top dose activity change, negative = inhibition, usual class: inhibitors. AID 540276. Marburg virus pseudotyped entry inhibition, cell reporter; calls by dose curve; tested in HEK293 cells; note: potency is the fitted concentration of half-maximal effect; % is set by controls: 0 for no effect and ±100 for the full control effect
FMDV inh = blocks foot and mouth disease virus. FMDV antiviral cell-based qHTS. Potency, µM (titrated, usually from 57.9 µM), inactives show at the highest dose activity change, negative = inhibition, actives largely listed as inhibitors. actives 1.2% (n = 410,000). AID 1159524; calls by dose curve; tested in HEK293T cells; note: read-out not given here; potency is the fitted concentration of half-maximal effect; % is set by controls: 0 for no effect and ±100 for the full control effect; nearly all actives have a fitted effect of over 45% in size
G2M arrest HeLa = HeLa G2/M cell cycle arrest induction; Potency, µM, actives largely listed as inhibitors; HeLa cell cycle G2/M arrest, Hoechst DNA content imaging; actives 60% (n = 25); shares compounds with MARV entry inh; AID 2441
WI-38 cytotox = counter-screen for perinucleolar compartment inhibitors: WI-38 cytotoxicity; shares compounds with MARV entry inh; WI-38 normal lung fibroblasts, ATPLite luminescence ATP viability, 24 h; Potency, µM (doses to about 46.1 µM), inactives show at the highest dose activity change, negative = cytotoxicity, hits mostly inhibitors; 120 tested, under 10 active; AID 2729
PNC assembly inh = confirmation of perinucleolar compartment assembly inhibitors | actives 50% (n = 120) | PC3M PTB-GFP, PNC prevalence imaging, 16 h | Potency, µM (series often up to 46.1 µM), inactives show at the highest dose activity, negative = PNC inhibition, most hits filed as inhibitors | shares compounds with MARV entry inh
PC3M casp3-7 = activates caspase 3/7 in PC3M cells in PNC counter-screen | AID 2731 | shares compounds with MARV entry inh | PC3M-GFP caspase 3/7 activation, luminescence, 24 h | 120 tested, under 10 active | activity change, positive = activation, % at 46.1 µM
* hit, by the source's call; [ ] = dose if it differs, or a comment. Unless noted, calls come from the whole dose curve; as a rule, active = well fitted curve in the direction sought with a large enough effect; inconclusive = small, poorly fitted or top-dose-only effect, or another doubt; inactive = no such curve, though single readings can be large; an effect the other way counts as inactive or inconclusive.

CCOC(=O)c1c(NC(=O)c2c(-c3ccccc3)noc2C)sc(C)c1-c1ccccc1 was read as Sm TGR inh -25%, LASV entry inh inconclusive, Vaccinia Venus -2%, MARV entry inh 0.13µM*, FMDV inh inconclusive, WI-38 cytotox 2%, PNC assembly inh 1.6µM* and PC3M casp3-7 -3.
COc1ccc(/C=C/C(=O)OCC(=O)Nc2ccc(Cl)c(S(=O)(=O)N(C)C)c2)cc1OC was read as Sm TGR inh -14%, LASV entry inh -10%, Vaccinia Venus -6%, Vaccinia mCherry -20%, MARV entry inh -11%, FMDV inh inconclusive, WI-38 cytotox 3%, PNC assembly inh 7% and PC3M casp3-7 -4.
`O=C1C2CCCN2C(c2ccc(F)cc2)N1c1ccc(Cl)cc1` (configuration not stated) gave Sm TGR inh -5%, Vaccinia Venus -1%, Vaccinia mCherry -5%, FMDV inh 1%, WI-38 cytotox -20%, PNC assembly inh 16µM* and PC3M casp3-7 -3.
`COc1cccc(Cn2c(CNC(=O)CCc3ccccc3)nc3cccnc32)c1` gave Sm TGR inh -1%, LASV entry inh inconclusive, Vaccinia Venus -5%, Vaccinia mCherry -8% and FMDV inh 2%.
`CC(C)Cc1nc2cc(NS(=O)(=O)N(C)C)cc(C(=O)N3CCOc4ccccc4C3)c2n1C` gave Vaccinia Venus -8%, Vaccinia mCherry -15% and FMDV inh -6%.
O=C(Nc1ccc(NC(=O)C2CC2)cn1)c1ccccc1Cl was read as Sm TGR inh 0%, LASV entry inh inconclusive, Vaccinia Venus 0%, Vaccinia mCherry -15%, MARV entry inh inconclusive, FMDV inh 30%, WI-38 cytotox inconclusive, PNC assembly inh 35µM* and PC3M casp3-7 -19.
Screening O=C1CCN(Cc2cccc(C(F)(F)F)c2)CCN1Cc1ccccn1 returned Vaccinia Venus 3%, Vaccinia mCherry -7% and FMDV inh -11%.
`O=C(N/N=C/c1cc2c3c(c1O)CCCN3CCC2)c1ccccc1O` gave Sm TGR inh inconclusive, LASV entry inh 1.3µM*, Vaccinia Venus inconclusive, Vaccinia mCherry inconclusive, MARV entry inh 1.5µM*, FMDV inh -9%, WI-38 cytotox -11%, PNC assembly inh inconclusive and PC3M casp3-7 -8.
Screening CCN(CC)c1ccc(N=Cc2ccccc2[N+](=O)[O-])cc1 returned Sm TGR inh inconclusive, LASV entry inh inconclusive, Vaccinia Venus inconclusive, Vaccinia mCherry inconclusive, MARV entry inh inconclusive, FMDV inh 4%, WI-38 cytotox -20%, PNC assembly inh -8% and PC3M casp3-7 -7.
`O=C1C(=O)c2ccc(-c3ccccc3)cc2-c2ccccc21` gave Sm TGR inh -8%, LASV entry inh inconclusive, MARV entry inh 5.8µM*, FMDV inh 14µM*, WI-38 cytotox inconclusive, PNC assembly inh 22µM* and PC3M casp3-7 inconclusive.
Cc1cccnc1-c1cccc2c1OC(CNC(=O)C1CCCc3c1[nH]c1ccccc31)C2 (configuration not stated) was read as Vaccinia Venus -21%, Vaccinia mCherry -6% and FMDV inh 4%.
Screening O=C(C1CCC1)N1CCc2cc(S(=O)(=O)N3CCN(c4ccccc4)CC3)ccc21 returned Sm TGR inh -2%, LASV entry inh -2%[46.1 µM], Vaccinia Venus -5%, Vaccinia mCherry -9%, MARV entry inh -1%[46.1 µM] and FMDV inh 0%.
`O=C(CCc1c[nH]c2ccccc12)N1CCN(S(=O)(=O)c2ccc([N+](=O)[O-])cc2)CC1` gave Vaccinia Venus -21%, Vaccinia mCherry -30% and FMDV inh -30%.
COc1ccc(C(NC(C)=O)c2cc(Cl)c3cccnc3c2O)cc1 (configuration not stated) was read as Sm TGR inh -32% and FMDV inh -18%.
CCC(C)NC(=O)c1cnn(-c2ccc(Cl)cc2)c1C1CCN(C(=O)OC(C)(C)C)CC1 (configuration not stated) was read as Sm TGR inh -6%, LASV entry inh -20%[46.1 µM], Vaccinia Venus -4%, Vaccinia mCherry -5% and FMDV inh -15%.
`Cc1ccc(S(=O)(=O)Cc2ccc(C(=O)OCc3ccccc3)cc2)cc1` gave Sm TGR inh -5%, LASV entry inh -29%, Vaccinia Venus -26%, Vaccinia mCherry -7%, MARV entry inh -19%[46.1 µM] and FMDV inh inconclusive.
COc1cc2c(c(OC)c1OC)-c1ccc(OC)c(=O)cc1[C@@H](NC(C)=O)CC2 was read as Sm TGR inh -14%, LASV entry inh inconclusive, Vaccinia Venus inconclusive, Vaccinia mCherry inconclusive, MARV entry inh inconclusive, FMDV inh -3% and G2M arrest HeLa 0.02*.
For Nc1ccc2c(c1)C(=O)C(=O)c1ccccc1-2 the results were Sm TGR inh -13%, LASV entry inh inconclusive, Vaccinia Venus 3.5µM*, MARV entry inh 5.6µM*, FMDV inh 5.6µM*, WI-38 cytotox 28µM*, PNC assembly inh 20µM* and PC3M casp3-7 -15.
Screening CCCCCCCCCCCCCCCCCC(=O)NCC(COP(=O)([O-])OCC[N+](C)(C)C)OCC (configuration not stated) returned LASV entry inh inconclusive, MARV entry inh 20µM* and G2M arrest HeLa inconclusive.
For Cc1nn(C(C)C(=O)Nc2ccccc2C(F)(F)F)c(=O)c2c1sc1ccccc12 (configuration not stated) the results were Sm TGR inh -11%, LASV entry inh 27%[46.1 µM], Vaccinia Venus -22%, Vaccinia mCherry -9%, MARV entry inh inconclusive and FMDV inh -10%.
`Cc1oc(-c2ccccc2Cl)nc1CSCC(=O)N1CCCC1` gave Sm TGR inh inconclusive, LASV entry inh 0.65µM*, MARV entry inh inconclusive, FMDV inh 24%, WI-38 cytotox 9%, PNC assembly inh 4µM* and PC3M casp3-7 -6.
Screening CCCSc1cc(N2CCN(C)CC2)nc(-c2ccc(OC)cc2)n1 returned Sm TGR inh 4%, LASV entry inh inconclusive, Vaccinia Venus inconclusive, MARV entry inh inconclusive, FMDV inh -5%, WI-38 cytotox 3%, PNC assembly inh inconclusive and PC3M casp3-7 -1.

Screens (PubChem)
